From the supplement of paper PMC8728848
Only a selection was taken, and the strongest signals are over-represented in it overall.

Experiments:
Test in all cases: glycan array binding signal (z-score within array); higher = stronger binding
Conditions in all cases: glycan notation: IUPAC condensed, linker removed
[1] = biological target: Fuc(a1-2)Gal6S(b1-4)GlcNAc
How it was run: (§1)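 Arrays were curated from the Consortium for Functional Glycomics database, 3228 in total, and kept only where the protein sequence was available. Binding is expressed as a within-array Z-score. This score was averaged across arrays of the same protein sequence at different concentrations or buffers and across linkers, and negative values can be read as non-binding.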

[2] = biological target: Fuc(a1-2)[Gal(a1-3)]Gal(b1-4)GlcNAc(b1-2)Man(a1-3)[Fuc(a1-2)[Gal(a1-3)]Gal(b1-4)GlcNAc(b1-2)Man(a1-6)]Man(b1-4)GlcNAc(b1-4)GlcNAc
How it was run: as §1

[3] = biological target: Fuc(a1-2)[GalNAc(a1-3)]Gal(b1-4)Glc
How it was run: as §1

[4] = biological target: Fuc(a1-3)[Gal(b1-4)]GlcNAc(b1-4)Gal(b1-4)[Fuc(a1-3)]GlcNAc
How it was run: as §1

[5] = biological target: Gal(a1-3)Gal(b1-3)GlcNAc(b1-2)Man(a1-3)[Gal(a1-3)Gal(b1-3)GlcNAc(b1-2)Man(a1-6)]Man(b1-4)GlcNAc(b1-4)GlcNAc
How it was run: as §1

Gal(b1-3)Gal = biological target: Gal(b1-3)Gal
How it was run: as §1

[6] = biological target: Gal(b1-3)Gal(b1-4)GlcNAc(b1-2)Man(a1-3)[Gal(b1-3)Gal(b1-4)GlcNAc(b1-2)Man(a1-6)]Man(b1-4)GlcNAc(b1-4)GlcNAc
How it was run: as §1

[7] = biological target: Gal(b1-3)[Fuc(a1-4)]GlcNAc(b1-2)Man(a1-3)[Gal(b1-3)[Fuc(a1-4)]GlcNAc(b1-2)Man(a1-6)]Man(b1-4)GlcNAc(b1-4)GlcNAc
How it was run: as §1

[8] = biological target: Gal(b1-4)GalNAc(a1-3)[Fuc(a1-2)]Gal(b1-4)GlcNAc
How it was run: as §1

[9] = biological target: Gal(b1-4)GlcNAc(b1-2)Man(a1-3)Man(b1-4)GlcNAc(b1-4)GlcNAc
How it was run: as §1

Gal3S(b1-3)GalNAc = biological target: Gal3S(b1-3)GalNAc
How it was run: as §1

Gal3S(b1-4)GlcNAc6S = biological target: Gal3S(b1-4)GlcNAc6S
How it was run: as §1

Gal3S6S(b1-4)GlcNAc = biological target: Gal3S6S(b1-4)GlcNAc
How it was run: as §1

Gal3S6S(b1-4)GlcNAc6S = biological target: Gal3S6S(b1-4)GlcNAc6S
How it was run: as §1

[10] = biological target: GlcNAc(b1-2)Gal(b1-3)GalNAc
How it was run: as §1

[11] = biological target: GlcNAc(b1-2)Man(a1-3)[GlcNAc(b1-2)Man(a1-6)]Man(b1-4)GlcNAc(b1-4)GlcNAc
How it was run: as §1

[12] = biological target: GlcNAc(b1-2)Man(a1-3)[GlcNAc(b1-2)Man(a1-6)]Man(b1-4)GlcNAc(b1-4)[Fuc(a1-6)]GlcNAc
How it was run: as §1

[13] = biological target: GlcNAc(b1-3)Gal(b1-3)GalNAc
How it was run: as §1

[14] = biological target: GlcNAc(b1-3)[GlcNAc(b1-4)][GlcNAc(b1-6)]GlcNAc
How it was run: as §1

[15] = biological target: GlcNAc(b1-3)[GlcNAc(b1-6)]Gal(b1-4)GlcNAc
How it was run: as §1

GlcNAc(b1-6)GalNAc = biological target: GlcNAc(b1-6)GalNAc
How it was run: as §1

Kdn(a2-3)Gal(b1-3)GalNAc = biological target: Kdn(a2-3)Gal(b1-3)GalNAc
How it was run: as §1

[16] = biological target: Neu5Ac(a2-3)Gal(b1-3)GalNAc(b1-3)Gal(a1-4)Gal(b1-4)Glc
How it was run: as §1

[17] = biological target: Neu5Ac(a2-3)Gal(b1-3)[Fuc(a1-4)]GlcNAc
How it was run: as §1

[18] = biological target: Neu5Ac(a2-3)Gal(b1-4)GlcNAc6S
How it was run: as §1

[19] = biological target: Neu5Ac(a2-3)Gal(b1-4)[Fuc(a1-3)]GlcNAc(b1-3)GalNAc
How it was run: as §1

[20] = biological target: Neu5Ac(a2-3)Gal(b1-4)[Fuc(a1-3)]GlcNAc(b1-6)[Neu5Ac(a2-3)Gal(b1-3)]GalNAc
How it was run: as §1

[21] = biological target: Neu5Ac(a2-6)Gal(b1-4)GlcNAc(b1-3)Gal(b1-4)GlcNAc
How it was run: as §1

[22] = biological target: Neu5Ac(a2-6)GlcNAc(b1-4)GlcNAc(b1-4)GlcNAc
How it was run: as §1

Neu5Ac(a2-8)Neu5Ac = biological target: Neu5Ac(a2-8)Neu5Ac
How it was run: as §1

B1: CREG (Mus musculus), O88668 (protein)
chain: MAARAPELARSLLAALLAPALVALLVSPASGRGGRDHGDWDVDRRLPPLPPREDGPRVARFVTHVSDWGSLATISTIKEVRGWPFADIISISDGPPGEGTGEPYMYLSPLQQAVSDLQENPEATLTMSLAQTVYCRNHGFDPQSPLCVHIMMSGTVTKVNKTEEDYARDSLFVRHPEMKHWPSSHNWFFAKLKISRIWVLDYFGGPKVVTPEEYFNVTLQ
glycan array binding signal (z-score) [1]: -0.138
glycan array binding signal (z-score) [2]: 2.76
glycan array binding signal (z-score) [3]: 0.375
glycan array binding signal (z-score) [4]: 2.95
glycan array binding signal (z-score) [5]: 3.49
glycan array binding signal (z-score) (Gal(b1-3)Gal): 0.033
glycan array binding signal (z-score) [6]: 0.416
glycan array binding signal (z-score) [7]: 6.79
glycan array binding signal (z-score) [8]: 0.494
glycan array binding signal (z-score) [9]: -0.442
glycan array binding signal (z-score) (Gal3S(b1-3)GalNAc): 0.036
glycan array binding signal (z-score) (Gal3S(b1-4)GlcNAc6S): 0.604
glycan array binding signal (z-score) (Gal3S6S(b1-4)GlcNAc): 1.52
glycan array binding signal (z-score) (Gal3S6S(b1-4)GlcNAc6S): 2.03
glycan array binding signal (z-score) [10]: -0.651
glycan array binding signal (z-score) [11]: 0.15
glycan array binding signal (z-score) [12]: 3.8
glycan array binding signal (z-score) [13]: 3.22
glycan array binding signal (z-score) [14]: 2.23
glycan array binding signal (z-score) [15]: -0.627
glycan array binding signal (z-score) (GlcNAc(b1-6)GalNAc): -0.035
glycan array binding signal (z-score) (Kdn(a2-3)Gal(b1-3)GalNAc): 0.66
glycan array binding signal (z-score) [16]: -0.096
glycan array binding signal (z-score) [17]: -0.737
glycan array binding signal (z-score) [18]: 1.38
glycan array binding signal (z-score) [19]: 3.4
glycan array binding signal (z-score) [20]: 4.66
glycan array binding signal (z-score) [21]: 0.227
glycan array binding signal (z-score) [22]: 0.386
glycan array binding signal (z-score) (Neu5Ac(a2-8)Neu5Ac): -0.211
